The whole screen tested about 330,000 compounds, of which about 4,100 (1.2%) were called active. Rule as the data show it: active = inhibition above about 50%; inactive = the rest. The sample as a whole holds a higher share of actives than the screen did.
These molecules were tested against Sentrin-specific protease 8 (Homo sapiens) (UniProt Q96LD8) (assay: SENP8 protease inhibitors, primary screen, biochemical, luminescence (AID 2540)). Conditions: purified SENP8, Z-RLRGG-aminoluciferin cleavage, at 10 µM, active compounds read high.
Chain of Sentrin-specific protease 8 (Homo sapiens) (Q96LD8 whole entry, looked up): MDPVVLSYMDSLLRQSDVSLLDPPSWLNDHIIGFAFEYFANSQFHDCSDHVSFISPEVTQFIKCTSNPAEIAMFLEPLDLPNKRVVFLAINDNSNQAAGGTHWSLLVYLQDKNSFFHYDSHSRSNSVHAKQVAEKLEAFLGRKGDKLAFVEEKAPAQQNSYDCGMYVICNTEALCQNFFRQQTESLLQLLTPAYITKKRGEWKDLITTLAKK

Which inhibition does the source give for Cc1ccc(CCCOC(=O)C[N+]2(C)CCCCC2)cc1 here?
The inhibition was 7.71% (inactive).

Which inhibition does the source give for Cc1oc(-c2cccc(Cl)c2)[n+]([O-])c1C here?
Its inhibition is -7.45% (inactive).

Which inhibition does the source give for CC[N+](C)(CC)CCC[n+]1c(-c2ccccc2)c2cc(N)ccc2c2ccc(N)cc21 here?
The inhibition was 96.5% (active).

How did the inhibition turn out when O=C1CC(c2ccccc2)=NN1c1ccc([N+](=O)[O-])cc1 was run?
The inhibition was 81.8% (active).

How did the inhibition turn out when O=C(Nc1ccc2c(c1)OCCO2)c1ccoc1 was run?
Its inhibition is -5.62% (inactive).

Which inhibition does the source give for O=C(COC(=O)c1ccncc1)Nc1ccc2c(c1)OCO2 here?
The inhibition was 8.05% (inactive).

Cn1cccc1C(=O)OCC(=O)NCCc1ccccc1 was tested. Which inhibition did it give?
Its inhibition is -2.12% (inactive).

For O=C(CSC(=S)N1CCOCC1)c1cc(Br)cc(Br)c1O, which inhibition is on record?
Its inhibition is -4.17% (inactive).

With Cc1ccc(-c2nc(-c3ccncc3)no2)c(C)c1 as the molecule, how does the inhibition read?
Its inhibition is 42.8% (inactive).

For COCCN(CCOC)S(=O)(=O)NC[C@H]1O[C@@H](n2cnc3c(N)ncnc32)[C@H](O)[C@@H]1O, which inhibition is on record?
The inhibition was 3.39% (inactive).

How did the inhibition turn out when COc1cccc(C(=O)Nc2nnc(S(=O)(=O)N3CCCCC3)s2)c1 was run?
The inhibition was -11% (inactive).

Which inhibition does the source give for CC(C)NC(=O)/C(C#N)=C\c1ccc(N(C)C)c(Br)c1 here?
Its inhibition is -4.03% (inactive).

How did the inhibition turn out when CCCc1cc(C(=O)Nc2ccc(C(=O)OC)cc2)cs1 was run?
The inhibition was -3.33% (inactive).

How did the inhibition turn out when Cc1cnc(NC(=O)c2ccccn2)s1 was run?
The inhibition was 66.9% (active).

Which inhibition does the source give for COc1cc(SC)ccc1C(=O)Nc1nc(C)cs1 here?
The inhibition was 97.6% (active).

For O=C(CN(c1ccccc1)S(=O)(=O)c1ccc(Cl)cc1)Nc1ccccc1C(=O)N1CCCC1, which inhibition is on record?
Its inhibition is 2.45% (inactive).

With Cc1[nH]n(-c2ccc([N+](=O)[O-])cc2)c(=O)c1C=NCCN1CCN(C(=O)c2ccccc2F)CC1 as the molecule, how does the inhibition read?
Its inhibition is 64.8% (active).

Which inhibition does the source give for COc1ccc(S(=O)(=O)Nc2ccc(F)cc2)c(C)c1C here?
The inhibition was 3.56% (inactive).

Which inhibition does the source give for CN1CCN(Cc2nc3cc(NC(=O)COc4ccc([N+](=O)[O-])cc4)ccc3n2C)CC1 here?
The inhibition was 0.315% (inactive).

For O=C(Nc1c2c(nn1-c1ccc(F)cc1)CS(=O)C2)C12CC3CC(CC(C3)C1)C2 (stereo not given), which inhibition is on record?
The inhibition was -3.44% (inactive).

Which inhibition does the source give for Cc1nc(C(=O)N2CCCC(C(=O)c3ccc(Cl)cc3)C2)cs1 (stereo not given) here?
Its inhibition is -2.8% (inactive).

With CC(C)C(=O)Nc1nnc(SCC(=O)N2C(C)CCCC2C)s1 (stereo not given) as the molecule, how does the inhibition read?
Its inhibition is -3.68% (inactive).

How did the inhibition turn out when N#CCc1c(C#N)c(N)nc(N2CCCC2)c1C#N was run?
The inhibition was 0.98% (inactive).

Which inhibition does the source give for COCc1nnc(NC(=O)c2ccc3c(c2)OCO3)s1 here?
The inhibition was 0.871% (inactive).

For O=C(c1ccc(S(=O)(=O)c2ccccc2)cc1)N1CCCCCC1, which inhibition is on record?
Its inhibition is -5.04% (inactive).

How did the inhibition turn out when COc1ccc(CCc2nc(-c3cccs3)no2)cc1 was run?
Its inhibition is -14.5% (inactive).

For O=C(C[C@@H]1C/C=C\CCC(=O)OC[C@@H]2CCCN2C1=O)NCCO, which inhibition is on record?
Its inhibition is -14.7% (inactive).

How did the inhibition turn out when O=C(Cn1cc(C(=O)C2CC2)c2ccccc21)Nc1ccccc1Cl was run?
Its inhibition is 5.51% (inactive).

Which inhibition does the source give for CCc1cc(C(=O)Nc2nnc(C3CC3)s2)sc1C here?
Its inhibition is 2.73% (inactive).

Which inhibition does the source give for Clc1ccc(Nc2ccc3ccccc3n2)cc1 here?
The inhibition was 82.3% (active).

With O=C(Nc1ccccc1F)c1ccc2c(c1)OCO2 as the molecule, how does the inhibition read?
The inhibition was 65.2% (active).

CC(C)Cn1c(SCC(=O)Nc2ccc(Cl)cc2F)nc(O)cc1=O was tested. Which inhibition did it give?
The inhibition was 0.222% (inactive).

COc1ccccc1C1=CC(=O)C[C@H](c2ccc(F)cc2)C1 was tested. Which inhibition did it give?
The inhibition was -4.36% (inactive).

Cc1cccc(C)c1Nc1nnc(SCC(=O)Nc2sccc2C#N)s1 was tested. Which inhibition did it give?
The inhibition was 9.07% (inactive).

COc1ccc(C2OCC3(CO2)SC(=O)NC3=O)cc1OC (stereo not given) was tested. Which inhibition did it give?
The inhibition was -5.03% (inactive).

Which inhibition does the source give for COc1ccc(/C=C2/SC(=O)N(CCCCCC(=O)Nc3ccccc3C(=O)O)C2=S)cc1 here?
Its inhibition is 50.3% (active).

For COc1ccc(NC(=O)C2COc3ccccc3O2)cc1 (stereo not given), which inhibition is on record?
Its inhibition is -15.1% (inactive).

Cc1cc(=O)n2[nH]c(-c3cccc(Cl)c3)cc2n1 was tested. Which inhibition did it give?
The inhibition was -14% (inactive).

CC(C)Oc1ccc(C(=O)NCC(=O)Nc2ccc3c(c2)CCC3)cc1 was tested. Which inhibition did it give?
The inhibition was 6.91% (inactive).

Which inhibition does the source give for Cc1nnc(SCc2ccc(C(=O)c3ccc(Cl)cc3)o2)n1-c1ccccc1 here?
The inhibition was -8.59% (inactive).

Which inhibition does the source give for O=C(Nc1sc2c(c1-c1nc3ccccc3[nH]1)CCCC2)C1CC1 here?
Its inhibition is -0.363% (inactive).

With Cc1cccc(NC(=O)/C=C/c2ccc3c(c2)OCO3)n1 as the molecule, how does the inhibition read?
The inhibition was 73.5% (active).

For Cc1cccc(/C(N)=N/OC(=O)c2ccccc2Cl)c1, which inhibition is on record?
The inhibition was 94.7% (active).

With COc1ccc(C(=O)Nc2nc(-c3ccc(S(=O)(=O)N4CCOCC4)cc3)cs2)cc1 as the molecule, how does the inhibition read?
Its inhibition is -0.876% (inactive).

How did the inhibition turn out when O=C(Nc1ccc(C2CC2(Cl)Cl)cc1)c1cccc([N+](=O)[O-])c1 (stereo not given) was run?
Its inhibition is 50.5% (active).

With COc1ccc(OCC(=O)NCCS(=O)(=O)N2CCN(c3ccc(F)cc3)CC2)cc1 as the molecule, how does the inhibition read?
The inhibition was 1.89% (inactive).

Which inhibition does the source give for CCCn1c(CCNc2nc(-c3ccc(OC)cc3)cs2)nc2ccccc21 here?
The inhibition was 1.24% (inactive).

For COc1ccc(-c2csc(NC(=O)COC(=O)Cc3ccc(Cl)cc3Cl)n2)cc1, which inhibition is on record?
The inhibition was 2.3% (inactive).

Which inhibition does the source give for CCOc1ccc(NC(=O)C/C(C)=N/NC(=O)Cc2cccs2)cc1 here?
Its inhibition is -7.21% (inactive).

Which inhibition does the source give for CCCCNC(=O)C1CCCNC1=O (stereo not given) here?
The inhibition was -10.4% (inactive).

O=C(NCCOc1cccnc1)c1ccc(OC2CCN(Cc3ccccn3)CC2)cc1 was tested. Which inhibition did it give?
The inhibition was -5.27% (inactive).

Cc1[nH]n(C(N)=S)c(=O)c1N=Nc1ccc(Cl)cc1Cl was tested. Which inhibition did it give?
The inhibition was 95.6% (active).

With CCN(C(=O)COc1cccnc1[N+](=O)[O-])C1CCS(=O)(=O)C1 (stereo not given) as the molecule, how does the inhibition read?
Its inhibition is 1.37% (inactive).

With COc1ccccc1-n1c(-c2cc(-c3ccco3)[nH]n2)n[nH]c1=S as the molecule, how does the inhibition read?
Its inhibition is 3.44% (inactive).

For CC(C)(C)c1cc(C(=O)N/N=C/c2ccc([N+](=O)[O-])s2)n[nH]1, which inhibition is on record?
The inhibition was 20.8% (inactive).

How did the inhibition turn out when O=C(Nc1cc(Cl)ccc1N1CCOCC1)c1ccc(N2CCCC2=O)cc1 was run?
Its inhibition is 6.24% (inactive).

For O=C(Nc1ccc(-c2csc(Nc3cccc(C(F)(F)F)c3)n2)cc1)c1cccc(C(F)(F)F)c1, which inhibition is on record?
Its inhibition is 2.09% (inactive).

Which inhibition does the source give for O=c1[nH]n(-c2ccc([N+](=O)[O-])cc2)c(=O)c2ccccc12 here?
Its inhibition is -5.71% (inactive).

How did the inhibition turn out when O=c1c2cc(-c3ccccc3)sc2nc2n1N=C(c1cccs1)CS2 was run?
Its inhibition is 57.5% (active).

CCc1ccc2nc(Nc3ncc(C(C)=O)c(C)n3)nc(C)c2c1 was tested. Which inhibition did it give?
The inhibition was -7.29% (inactive).

For COc1cccc(NC(=O)CSc2nnc(C3CCCCC3)n2N)c1, which inhibition is on record?
The inhibition was 6.19% (inactive).

Which inhibition does the source give for COc1ccc(/C=C/c2noc(-c3ccccc3OC(C)=O)n2)cc1 here?
Its inhibition is 88.3% (active).

How did the inhibition turn out when Cc1ccc(-c2nc(CSCC(=O)NC3CCN(Cc4ccccc4)CC3)c(C)o2)cc1 was run?
Its inhibition is -1.87% (inactive).

CCCn1c(SCC(=O)c2ccc3c(c2)OCCO3)nnc1C(C)C was tested. Which inhibition did it give?
The inhibition was 1.93% (inactive).

How did the inhibition turn out when COc1ccc(CCNc2cc(N3CCN(C(=O)c4ccccc4OC)CC3)ccc2[N+](=O)[O-])cc1OC was run?
The inhibition was -3.35% (inactive).

Which inhibition does the source give for N#C/C=C1\Sc2ccccc2C(=O)N1CC(=O)N1CCN(S(=O)(=O)c2ccccc2)CC1 here?
Its inhibition is -2.48% (inactive).

How did the inhibition turn out when COc1cccc(/C=C/C(=O)OCC(=O)N2CCN(c3ccccc3)CC2)c1 was run?
Its inhibition is -5.84% (inactive).

How did the inhibition turn out when COc1cc(-c2nnc(Cn3cc(C(F)(F)F)ccc3=O)o2)cc(OC)c1OC was run?
The inhibition was -4.14% (inactive).

CC(=O)NNc1cc(=O)c2c(=O)n(C)c(=O)n(C)c2[nH]1 was tested. Which inhibition did it give?
The inhibition was 5.83% (inactive).

How did the inhibition turn out when O=C(Nc1c2c(nn1-c1ccccc1)CS(=O)(=O)C2)C1CCCC1 was run?
The inhibition was -3.98% (inactive).

How did the inhibition turn out when Cc1nc2cc(NC(=O)Nc3cccc(F)c3)ccc2n1C was run?
The inhibition was 90.8% (active).

With Clc1ccc(COn2c(-c3ccc(Cl)cc3Cl)nc3ncccc32)cc1 as the molecule, how does the inhibition read?
The inhibition was 1.77% (inactive).

How did the inhibition turn out when COc1ccc(-c2csc(Nc3ccccn3)n2)cc1 was run?
Its inhibition is 85.4% (active).

O=C(CNCc1ccco1)Nc1cc(S(=O)(=O)N2CCOCC2)ccc1N1CCCC1 was tested. Which inhibition did it give?
Its inhibition is -6.3% (inactive).

Which inhibition does the source give for Nc1[nH]c(=S)nc2nc(-c3ccccc3)c(-c3ccccc3)nc12 here?
The inhibition was -9.6% (inactive).

For Cc1ccc(-c2cc(N)on2)cc1, which inhibition is on record?
The inhibition was -6.42% (inactive).

How did the inhibition turn out when O=C(Nc1nc2ccccc2s1)c1ccc2c(c1)OCO2 was run?
The inhibition was 94.1% (active).

For CCC(C)(C)NC(=O)C(c1ccc(O)cc1)N(Cc1ccco1)C(=O)CCC(=O)Nc1ccccn1 (stereo not given), which inhibition is on record?
The inhibition was -6.41% (inactive).

With O=C(Nc1nnc(C2CC2)s1)c1ccccn1 as the molecule, how does the inhibition read?
The inhibition was 20.9% (inactive).

How did the inhibition turn out when COCCOC(=O)c1sc(=S)n(CCOC)c1N was run?
The inhibition was -1.86% (inactive).

How did the inhibition turn out when CC(=O)Oc1ccc2c(=O)oc(-c3ccc([N+](=O)[O-])cc3)nc2c1 was run?
The inhibition was 94.9% (active).

Which inhibition does the source give for COc1ccc(OC)c2sc(NC(=O)C3COc4ccccc4O3)nc12 (stereo not given) here?
Its inhibition is -14.6% (inactive).

For CC(=O)c1cnc(SCC(=O)O)nc1C, which inhibition is on record?
The inhibition was 6.9% (inactive).

CC1(c2ccc3ccccc3c2)NC(=O)NC1=O (stereo not given) was tested. Which inhibition did it give?
The inhibition was -0.811% (inactive).

For Cc1cc(O)cc(O)c1C(=O)Cc1cnn(-c2ccccc2)c1, which inhibition is on record?
Its inhibition is -5.32% (inactive).

CCN(C(=O)CSc1nnc(-c2ccncc2)o1)c1ccccc1 was tested. Which inhibition did it give?
The inhibition was -5.88% (inactive).

Which inhibition does the source give for O=c1[nH]c(CN2CCOCC2)nc2scc(-c3ccccc3)c12 here?
Its inhibition is 1.83% (inactive).

For COc1ccc(/C=C2\SC(=S)N(CC(=O)NNC(=O)c3ccncc3)C2=O)cc1, which inhibition is on record?
Its inhibition is -3.25% (inactive).

With COc1ccc(OC)c(NC(=O)Cn2c(=O)oc3ccccc32)c1 as the molecule, how does the inhibition read?
Its inhibition is -1.75% (inactive).

Which inhibition does the source give for Cc1nn(-c2ccccc2)c2c1C(=O)NC(=O)C(C)(C)C2 here?
The inhibition was 4.21% (inactive).

How did the inhibition turn out when O=C(c1ccc(F)cc1)n1c(=S)nc2ccccn21 was run?
Its inhibition is 64.1% (active).

How did the inhibition turn out when C=CCN(c1ccc(C(=O)Nc2cc(C)cc(C)c2)cc1)S(C)(=O)=O was run?
The inhibition was 3.93% (inactive).

With O=C(Nc1ccccc1C(=O)N1CCOCC1)c1ccc(CSc2ccccc2)cc1 as the molecule, how does the inhibition read?
The inhibition was -3.32% (inactive).

Which inhibition does the source give for O=C(COC(=O)c1ccc2c(c1)OCCO2)NCc1ccccc1Cl here?
Its inhibition is -14.4% (inactive).

For Cn1cccc1Cc1nnc(SCC(=O)NCc2ccc3c(c2)OCO3)n1CCc1ccccc1, which inhibition is on record?
The inhibition was 2.69% (inactive).

— PubChem BioAssay AID2540 (Sanford-Burnham Center for Chemical Genomics, 2010)
